Among all 5,500 compounds or so, about 2,000 (36%) were called active. Another 18% or so got no clear call; they are omitted. No stated cut-off is given here; in the data, active means normalized growth mostly below about 0.91 (no sharp cut-off); inconclusive means no clear call, values can overlap the other calls; inactive means mostly above about 0.92. The list shows a part of the results.
Test: chemical genetic growth profiling, strain panel (AID 1159580);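 further: tested at 20 µM; growth read once vehicle control cultures reached saturation at 30 °C; 1 = growth at the plate median or of vehicle wells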
Conditions: growth OD
[1] = S. cerevisiae deletion strains, locus YAR019C, strain CDC15, stronger effect = lower value
[2] = S. cerevisiae deletion strains, locus YBL105C, strain PKC1, stronger effect = lower value
[3] = S. cerevisiae deletion strains, locus YBR135W, strain CKS1, stronger effect = lower value
[4] = S. cerevisiae deletion strains, locus YBR136W, strain MEC1, stronger effect = lower value
[5] = S. cerevisiae deletion strains, locus YBR160W, strain CDC28, stronger effect = lower value
[6] = S. cerevisiae deletion strains, locus YDL017W, strain CDC7, stronger effect = lower value
[7] = S. cerevisiae deletion strains, locus YDL028C, strain MPS1, stronger effect = lower value
[8] = S. cerevisiae deletion strains, locus YDL101C, strain DUN1, stronger effect = lower value
[9] = S. cerevisiae deletion strains, locus YDL108W, strain KIN28, stronger effect = lower value
[10] = S. cerevisiae deletion strains, locus YDL132W, strain cdc53, stronger effect = lower value
[11] = S. cerevisiae deletion strains, locus YDL214C, strain PRR2, stronger effect = lower value
[12] = S. cerevisiae deletion strains, locus YDR052C, strain DBF4, stronger effect = lower value
[13] = S. cerevisiae deletion strains, locus YDR054C, strain cdc34, stronger effect = lower value
[14] = S. cerevisiae deletion strains, locus YDR226W, strain ADK1, stronger effect = lower value
[15] = S. cerevisiae deletion strains, locus YDR477W, strain SNF1, stronger effect = lower value
[16] = S. cerevisiae deletion strains, locus YER123W, strain YCK3, stronger effect = lower value
[17] = S. cerevisiae deletion strains, locus YER133W, strain GLC7, stronger effect = lower value
[18] = S. cerevisiae deletion strains, locus YFL009W, strain cdc4, stronger effect = lower value
[19] = S. cerevisiae deletion strains, locus YFL029C, strain CAK1, stronger effect = lower value
[20] = S. cerevisiae deletion strains, locus YFR003C, strain YPI1, stronger effect = lower value
[21] = S. cerevisiae deletion strains, locus YFR019W, strain FAB1, stronger effect = lower value
[22] = S. cerevisiae deletion strains, locus YFR028C, strain CDC14, stronger effect = lower value
[23] = S. cerevisiae deletion strains, locus YGR040W, strain KSS1, stronger effect = lower value
[24] = S. cerevisiae deletion strains, locus YGR052W, strain FMP48, stronger effect = lower value
[25] = S. cerevisiae deletion strains, locus YGR092W, strain DBF2, stronger effect = lower value
[26] = S. cerevisiae deletion strains, locus YHR030C, strain SLT2, stronger effect = lower value
[27] = S. cerevisiae deletion strains, locus YHR079C, strain IRE1, stronger effect = lower value
[28] = S. cerevisiae deletion strains, locus YHR082C, strain KSP1, stronger effect = lower value
[29] = S. cerevisiae deletion strains, locus YHR205W, strain SCH9, stronger effect = lower value
[30] = S. cerevisiae deletion strains, locus YIL147C, strain SLN1, stronger effect = lower value
[31] = S. cerevisiae deletion strains, locus YJL095W, strain BCK1, stronger effect = lower value
[32] = S. cerevisiae deletion strains, locus YJL128C, strain PBS2, stronger effect = lower value
[33] = S. cerevisiae deletion strains, locus YJL157C, strain FAR1, stronger effect = lower value
[34] = S. cerevisiae deletion strains, locus YJR016C, strain ILV3, stronger effect = lower value
[35] = S. cerevisiae deletion strains, locus YJR066W, strain TOR1 (second series), stronger effect = lower value
[36] = S. cerevisiae deletion strains, locus YJR066W, strain TOR1, stronger effect = lower value
[37] = S. cerevisiae deletion strains, locus YKL048C, strain ELM1, stronger effect = lower value
[38] = S. cerevisiae deletion strains, locus YKL067W, strain YNK1, stronger effect = lower value
[39] = S. cerevisiae deletion strains, locus YKL101W, strain HSL1, stronger effect = lower value
[40] = S. cerevisiae deletion strains, locus YKL193C, strain SDS22, stronger effect = lower value
[41] = S. cerevisiae deletion strains, locus YKL203C, strain TOR2, stronger effect = lower value
[42] = S. cerevisiae deletion strains, locus YLR113W, strain HOG1, stronger effect = lower value
[43] = S. cerevisiae deletion strains, locus YLR133W, strain CKI1, stronger effect = lower value
[44] = S. cerevisiae deletion strains, locus YLR403W, strain SFP1, stronger effect = lower value
[45] = S. cerevisiae deletion strains, locus YML070W, strain DAK1, stronger effect = lower value
[46] = S. cerevisiae deletion strains, locus YMR001C, strain CDC5, stronger effect = lower value
[47] = S. cerevisiae deletion strains, locus YMR205C, strain PFK2 (second series), stronger effect = lower value
[48] = S. cerevisiae deletion strains, locus YMR277W, strain FCP1, stronger effect = lower value
[49] = S. cerevisiae deletion strains, locus YNL006W, strain LST8, stronger effect = lower value
[50] = S. cerevisiae deletion strains, locus YNL020C, strain ARK1, stronger effect = lower value
[51] = S. cerevisiae deletion strains, locus YNL161W, strain CBK1, stronger effect = lower value
[52] = S. cerevisiae deletion strains, locus YNL183C, strain NPR1, stronger effect = lower value
[53] = S. cerevisiae deletion strains, locus YNL207W, strain RIO2, stronger effect = lower value
[54] = S. cerevisiae deletion strains, locus YNL222W, strain SSU72, stronger effect = lower value
[55] = S. cerevisiae deletion strains, locus YNL307C, strain MCK1 (second series), stronger effect = lower value
[56] = S. cerevisiae deletion strains, locus YOL078W, strain AVO1, stronger effect = lower value
[57] = S. cerevisiae deletion strains, locus YOL136C, strain PFK27, stronger effect = lower value
[58] = S. cerevisiae deletion strains, locus YOR061W, strain CKA2, stronger effect = lower value
[59] = S. cerevisiae deletion strains, locus YOR119C, strain RIO1, stronger effect = lower value
[60] = S. cerevisiae deletion strains, locus YOR231W, strain MKK1, stronger effect = lower value
[61] = S. cerevisiae deletion strains, locus YOR329C, strain SCD5, stronger effect = lower value
[62] = S. cerevisiae deletion strains, locus YPL031C, strain PHO85, stronger effect = lower value
[63] = S. cerevisiae deletion strains, locus YPL153C, strain RAD53, stronger effect = lower value
[64] = S. cerevisiae deletion strains, locus YPL204W, strain HRR25, stronger effect = lower value
[65] = S. cerevisiae deletion strains, locus YPL209C, strain IPL1, stronger effect = lower value
[66] = S. cerevisiae deletion strains, locus YPL256C, strain CLN2, stronger effect = lower value
[67] = S. cerevisiae deletion strains, locus YPR025C, strain CCL1, stronger effect = lower value
[68] = S. cerevisiae deletion strains, locus YPR106W, strain ISR1, stronger effect = lower value
[69] = S. cerevisiae deletion strains, locus YPR111W, strain DBF20, stronger effect = lower value
[70] = S. cerevisiae deletion strains, strain NNK1, stronger effect = lower value
[71] = S. cerevisiae deletion strains, strain TSCII, stronger effect = lower value
[72] = S. cerevisiae deletion strains, locus YAL013W, strain DEP1, stronger effect = lower value
[73] = S. cerevisiae deletion strains, locus YBR229C, strain ROT2, stronger effect = lower value
[74] = S. cerevisiae deletion strains, locus YCL061C, strain MRC1, stronger effect = lower value
[75] = S. cerevisiae deletion strains, locus YDR150W, strain NUM1, stronger effect = lower value
[76] = S. cerevisiae deletion strains, locus YEL061C, strain CIN8, stronger effect = lower value
[77] = S. cerevisiae deletion strains, locus YGR078C, strain PAC10, stronger effect = lower value
[78] = S. cerevisiae deletion strains, locus YHR087W, strain rtc3, stronger effect = lower value
[79] = S. cerevisiae deletion strains, locus YJR043C, strain POL32, stronger effect = lower value
[80] = S. cerevisiae deletion strains, locus YLR039C, strain RIC1, stronger effect = lower value
[81] = S. cerevisiae deletion strains, locus YLR058C, strain SHM2 (second series), stronger effect = lower value
[82] = S. cerevisiae deletion strains, locus YLR085C, strain ARP6, stronger effect = lower value
[83] = S. cerevisiae deletion strains, locus YLR262C, strain YPT6, stronger effect = lower value
[84] = S. cerevisiae deletion strains, locus YML094W, strain GIM5, stronger effect = lower value
[85] = S. cerevisiae deletion strains, locus YMR219W, strain ESC1, stronger effect = lower value
[86] = S. cerevisiae deletion strains, locus YMR263W, strain SAP30, stronger effect = lower value
[87] = S. cerevisiae deletion strains, locus YNL153C, strain GIM3, stronger effect = lower value
[88] = S. cerevisiae deletion strains, locus YNL298W, strain CLA4 (second series), stronger effect = lower value
[89] = S. cerevisiae deletion strains, locus YNL322C, strain KRE1, stronger effect = lower value
[90] = S. cerevisiae deletion strains, locus YNR030W, strain Alg12, stronger effect = lower value
[91] = S. cerevisiae deletion strains, locus YPL055C, strain LGE1, stronger effect = lower value
[92] = S. cerevisiae deletion strains, locus YPL241C, strain CIN2, stronger effect = lower value
[93] = S. cerevisiae deletion strains, locus YPR135W, strain CTF4, stronger effect = lower value

Measured: normalized growth

O=[N+]([O-])c1cccc(C2CC(c3ccccc3)=Nc3ccccc3S2)c1 (stereo not given)
inactive: [1] 0.947 | [2] 0.953 | [3] 0.959 | [4] 0.974 | [5] 0.966 | [6] 0.97 | [7] 0.965 | [8] 0.95 | [9] 0.975 | [10] 0.952 | [11] 0.962 | [12] 0.973 | [13] 0.946 | [14] 0.953 | [15] 0.962 | [16] 1 | [17] 0.96 | [18] 0.959 | [19] 0.939 | [20] 0.973 | [21] 0.996 | [22] 0.948 | [23] 0.955 | [24] 1.06 | [25] 0.969 | [26] 0.976 | [27] 0.975 | [28] 0.997 | [29] 0.934 | [30] 0.969 | [31] 0.982 | [32] 0.93 | [33] 0.969 | [34] 0.954 | [35] 0.934 | [36] 0.974 | [37] 0.971 | [38] 0.968 | [39] 0.965 | [40] 0.954 | [41] 1.01 | [42] 0.927 | [43] 0.977 | [44] 0.95 | [45] 0.975 | [46] 0.946 | [47] 0.967 | [48] 0.952 | [49] 0.97 | [50] 0.963 | [51] 0.957 | [52] 0.985 | [53] 0.964 | [54] 0.958 | [55] 0.98 | [56] 0.952 | [57] 0.996 | [58] 0.949 | [59] 0.975 | [60] 0.983 | [61] 0.95 | [62] 0.961 | [63] 0.964 | [64] 0.979 | [65] 0.957 | [66] 0.939 | [67] 0.954 | [68] 0.967 | [69] 0.968 | [70] 0.963 | [71] 0.946

Cc1cc(C)c(Cn2nc(C(C)(C)C)cc2C(=O)Nc2cccc(C(F)(F)F)c2)c(C)c1
inactive: [72] 0.991 | [73] 1.06 | [74] 0.99 | [8] 0.999 | [75] 1.16 | [76] 0.986 | [77] 0.998 | [26] 1.1 | [78] 0.999 | [79] 0.927 | [80] 1.02 | [81] 1 | [82] 1.01 | [83] 1.02 | [84] 1 | [85] 0.998 | [86] 0.988 | [87] 1 | [88] 1.02 | [89] 0.992 | [90] 0.994 | S. cerevisiae deletion strains, locus YOL006C, strain TOP1, stronger effect = lower value 1.06 | [91] 1.05 | [92] 0.995 | [93] 1.07 | S. cerevisiae strains, strain wild type, stronger effect = lower value 1

Cc1cccc(Cn2nc(C(C)(C)C)cc2C(=O)O)c1
inactive: [72] 0.96 | [73] 0.96 | [74] 1 | [8] 0.978 | [75] 0.98 | [76] 0.998 | [77] 0.97 | [26] 1.03 | [78] 0.949 | S. cerevisiae deletion strains, locus YJL187C, strain SWE1, stronger effect = lower value 0.973 | [79] 0.971 | S. cerevisiae deletion strains, locus YJR075W, strain HOC1, stronger effect = lower value 0.963 | S. cerevisiae deletion strains, locus YKL190W, strain CNB1, stronger effect = lower value 0.982 | [80] 0.882 | [81] 0.969 | [82] 1.02 | [83] 0.905 | [84] 1 | [85] 0.946 | [86] 0.998 | [87] 0.985 | [88] 0.997 | [89] 0.946 | [90] 1 | [91] 0.978 | [92] 1.01 | [93] 0.986

CC(C)(C)c1cc(C(=O)Nc2ccc3c(c2)OCO3)n(Cc2ccc(F)cc2)n1
inactive: [1] 0.987 | [2] 0.968 | [3] 0.979 | [4] 0.99 | [5] 0.98 | [6] 0.989 | [7] 0.991 | [8] 0.997 | [9] 0.986 | [10] 0.972 | [11] 0.908 | [12] 0.988 | [13] 0.993 | [14] 0.983 | [15] 0.938 | [16] 0.906 | [17] 0.955 | [18] 0.994 | [19] 0.98 | [20] 0.991 | [21] 0.938 | [22] 0.978 | [23] 0.916 | [24] 0.997 | [25] 0.902 | [26] 0.878 | [27] 0.926 | [28] 0.984 | [29] 0.86 | [30] 0.99 | [31] 0.877 | [32] 0.977 | [33] 0.909 | [34] 0.981 | [35] 0.889 | [36] 0.999 | [37] 0.931 | [38] 0.94 | [39] 0.891 | [40] 0.987 | [41] 0.994 | [43] 0.918 | [44] 0.906 | [45] 0.895 | [46] 0.982 | [47] 0.926 | [48] 0.971 | [49] 0.987 | [50] 0.889 | [51] 0.969 | [52] 0.928 | [53] 0.986 | [54] 0.983 | [55] 0.9 | [56] 0.981 | [57] 0.892 | [58] 0.874 | [59] 0.992 | [60] 0.876 | [61] 0.96 | [62] 0.934 | [63] 0.923 | [64] 0.909 | [65] 0.968 | [66] 0.887 | [67] 0.995 | [68] 0.964 | [69] 0.936 | [70] 0.974 | [71] 0.986
active: [42] 0.858
